Data published in PubChem BioAssay (NCI).
About 83,000 compounds went through this panel and 20% of them were active in at least one assay; those are over-represented in the sample as a whole.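 Growth was measured after 48 h exposure to one concentration of compound in 96-well plates. Values under 10 count as active.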 Unmarked numbers belong to inactive results. Active and inactive are the calls of the source.

Tested on: COLO 205 colon
Experiment: NCI-60 one-dose screen, 48 h (100 = growth as untreated, 0 = no growth, -100 = all killed)
Conditions: 10 µM unless noted

Structure (SMILES) | growth
COc1cc2c3c(cc4c5c(ccc4c3c1OC)OCO5)N(CCN(C)C)C2=O | -10.7% (active)
N#Cc1c(-c2cccs2)cc(-c2cnccn2)nc1SCC(=O)N/N=C/c1ccc(Cl)cc1 | 115%
COC(=O)c1cccc(NC2=CC(=O)C(C)=C(C)C2=O)c1 | 114%
C#Cc1nc(/C=C/CCCCCCC(=O)NO)cs1 | 81.8%
CC(=O)Nc1nc(C)c(-c2csc(Nc3ccccc3)n2)s1 | 38%
CC1=C(C)C(=O)C(Nc2ccc3c(c2)OCO3)=C(Br)C1=O | 122%
N#Cc1cccc(-c2cc(-c3ccc4c(c3)OCCO4)[nH]n2)c1 | 20.2%
COc1ccc2c(c1)c(-c1nc(N)nnc1-c1c[nH]c3ccccc13)cn2C | 29.3%
CC1(C)CC[C@]23CC[C@]4(C)[C@H](CC[C@@H]5[C@@]6(C)CC[C@H](N)C(C)(C)[C@@H]6CC[C@]54C)[C@H]2[C@H]1OC3 | -40.4% (active)
Fc1cccc(Cl)c1/C=N/Nc1nc(N/N=C/c2c(F)cccc2Cl)nc(N2CCCCC2)n1 | -16.7% (active)
Cc1ccccc1N1CCN(C2=C(Cl)C(=O)c3ncccc3C2=O)CC1 | 31.8%
CC(=O)OC[C@@]12Oc3c(cccc3-c3ccc(O)c4c3O[C@]3(COC(C)=O)C(=C4O)C(=O)C[C@H](C)[C@@H]3OC(C)=O)C(O)=C1C(=O)C[C@H](C)[C@@H]2OC(C)=O | -3.3% (active)
COc1ccc(CC(C)=C(c2ccc(OCCN3CCCC3)cc2)c2ccc(OCCN3CCCC3)cc2)cc1 | -61% (active)
CNC(=O)c1cc(N2CCc3cc(NC(=O)Nc4ccc(N5CCOCC5)c(C(F)(F)F)c4)ccc32)ccn1 | 26.7%
CN(C)CC(=O)Nc1nc(-c2cccc(NS(=O)(=O)c3cccc4c(N(C)C)cccc34)c2)cs1 | 104%
NCCNC(=O)c1cccc(COc2ccccc2NC(=O)c2cc(Cl)c(Cl)[nH]2)c1 | 113%
COc1cccc2c1C=CC1(O2)Oc2cccc(OC)c2C=C1C (configuration not stated) | 16.6%
COc1ccc(-c2c(C(N)=O)c(N)n(Cc3nc4ccccc4[nH]3)c(=O)c2C#N)c(OC)c1 | 117%
NC1C2CCC1CN(c1cnc(C(=O)Nc3cc(F)cc4cccnc34)cn1)C2 (configuration not stated) | -0.393% (active)
COc1ccc2c(c1)c(-c1nnc(N)nc1-c1c[nH]c3ccc(F)cc13)cn2C | 41.4%
COc1ccc([C@H]2C(=O)N(c3cc(OC)c(OC)c(OC)c3)[C@@H]2c2ccc(OC)c(O)c2)cc1 | -76.1% (active)
CCOC(=O)c1cnc2c(-c3ccc(Cl)c(Cl)c3)cnn2c1 | 76.8%
Oc1[nH]c2ccc(Cl)cc2c1N=Nc1nc(N=Nc2c(O)[nH]c3ccc(Cl)cc23)nc(N2CCOCC2)n1 | 48.7%
CCC1=Cc2c(OC)cccc2OC12C=Cc1c(OC)cccc1O2 (configuration not stated) | 17.2%
CCCC/C(=C\c1ccc(O)c(O)c1)C(=O)NC(Cc1ccccc1)C(=O)C(=O)NCCc1ccc(OC)cc1 (configuration not stated) | 110%
CC/C(=C(/c1ccc(Cl)cc1)c1ccc(OCCN)cc1)c1ccccc1 | 18%
Cc1ccc(S(=O)(=O)c2nc(-c3ccc(F)cc3)oc2S(C)(=O)=O)cc1 | 95.1%
